Here are results for 14 compounds from PubChem BioAssay.

The structures appear in SMILES notation. The source made the active and inactive calls.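 Rule for the calls, unless noted: active = fluorescence slope after compound addition differing from the mean of all screened samples at 99.7% confidence, in either direction; inactive = the rest.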

The nature of test [1]: inhibitors of TNFa-induced NFkB p65 translocation, primary screen, imaging, HUVEC, MLSMR starter and 10KST1 sets (AID 438;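 active = inhibition above 20% together with a positive visual image hit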;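 note: compound added about 3h40 before a 20 min TNFalpha stimulation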;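 for inhibition: signal is the nuclear over cytoplasmic p65 intensity ratio per well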). Particulars: HUVEC TNFa-induced p65 nuclear translocation; cell count: measured here: nuclei count (cytotoxicity indicator), at 2.08 µM; inhibition: at 2 µM, stronger effect = higher value, 0% TNFa-plus-vehicle, 100% no-TNFa wells.
Test [2] is described as follows: reduction of polyQ htt aggregates in cells – imaging, exon1htt(103Q)mCFP cells, high-content imaging, primary screen (AID 483;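 active = visual image review flags a hit and inhibition of aggregation exceeds 20%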;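 note: compound exposure lasted 3 days before fixation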;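 for nuclei count: percent of the per-plate median nuclei count of sample wells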). Particulars: exon1htt(103Q)mCFP cell line, aggregate imaging, at 2 µM; inhibition of aggregation: stronger effect = higher value; nuclei count: measured here: cell count, toxicity.
Test [3] can be described thus: endothelial E-selectin expression blockers – imaging, HUVEC, immunofluorescence, MLSMR starter and 10KST1 sets, primary screen (AID 487;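 active = visually confirmed hit in the image check and inhibition above 20%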;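 for inhibition: signal is fraction of cell area covered by stained E-selectin grains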;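 for nuclei count: 100% = median nuclei count of all wells on the same plate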). The note with it: HUVEC TNFalpha-induced E-selectin immunofluorescence imaging, at 2 µM; inhibition: stronger effect = higher value; nuclei count: measured here: cell number, toxicity.
The target in test [4] is Voltage-gated potassium channel subunit beta-2 (Rattus norvegicus) (UniProt P62483). Nature of the test: inhibitors of rat Kvbeta2 reductase activity – biochemical, NADPH fluorescence, primary screen (AID 622;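 active = fluorescence slope higher than the sample average by over 3 SD, cut at about -0.22 in these data, passing the limit was not always enough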;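 note: slope of raw intensity against log time taken from 70 to 1610 s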). The note with it: recombinant KvBeta, 4-cyanobenzaldehyde reduction, at 10 µM, stronger effect = higher value.
The target is the same in test [5]. Nature of the test: enhancers of rat Kvbeta2 NADPH turnover – biochemical, NADPH fluorescence, primary screen (AID 623;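 active = NADPH fluorescence slope more negative than the mean of all samples by about 3 SD, 99.7% confidence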;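 note: fluorescence intensity change per second fitted from 20 to 320 s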). Particulars: Recombinant KvBeta, NADPH fluorescence decrease slope, 10 min; at 10 µM; stronger effect = lower value.
Test [6] addresses Alpha-2C adrenergic receptor (Homo sapiens) (UniProt P18825). Nature of the test: compounds altering alpha2C-coupled GIRK flux – cell-based, HEK293 alpha2C/GIRK1/2, thallium flux, primary screen (AID 624).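 Note: slope of fluorescence ratio to pre-addition baseline per second over 15 to 24 s.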 The note with it: thallium flux BTC fluorescence, at 10 µM, actives lie on both sides.
Test [7] is described as follows: blockers of RIG-like receptor reporter activation – cell-based, Sendai virus stimulus, luciferase, 10K MLSCN set, TLR/RLR signaling modifier project, primary screen (AID 602276;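 active = inhibition at or above 50% at 10 µM; inactive = inhibition below 50%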;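 note: firefly luciferase from ISG56 promoter only with Renilla not read in this screen; 0% = Sendai virus plus DMSO and 100% = medium plus DMSO without virus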). The note with it: HEK293 RL24 IRF3 luciferase reporter, at 10 µM, stronger effect = higher value.
A short description of test [8]: TLR3 IRF3 reporter activation blockers – cell-based, poly I:C stimulus, luciferase, 10K MLSCN set, primary screen (AID 602277;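 active = inhibition of the reporter signal at or above 50%; inactive = inhibition below 50%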). The note with it: HEK293-TLR3 RL24 IRF3 luciferase reporter, at 10 µM, stronger effect = higher value. (In general: Reporter assays use an easily measured gene product as a stand-in for the process of interest.)

Chain of Alpha-2C adrenergic receptor (Homo sapiens) (P18825 whole entry, looked up): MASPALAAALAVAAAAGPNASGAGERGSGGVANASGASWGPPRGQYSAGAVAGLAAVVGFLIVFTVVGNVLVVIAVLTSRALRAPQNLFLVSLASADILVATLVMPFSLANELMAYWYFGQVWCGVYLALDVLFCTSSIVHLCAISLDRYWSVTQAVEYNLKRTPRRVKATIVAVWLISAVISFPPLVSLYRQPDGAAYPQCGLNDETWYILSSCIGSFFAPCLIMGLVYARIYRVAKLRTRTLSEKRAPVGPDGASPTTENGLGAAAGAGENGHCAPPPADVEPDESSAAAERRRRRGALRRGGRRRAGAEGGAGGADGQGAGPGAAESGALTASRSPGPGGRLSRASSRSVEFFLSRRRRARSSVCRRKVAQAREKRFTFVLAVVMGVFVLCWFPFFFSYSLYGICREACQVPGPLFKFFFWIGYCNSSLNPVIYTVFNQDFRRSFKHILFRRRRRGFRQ
Chain of Voltage-gated potassium channel subunit beta-2 (Rattus norvegicus) (P62483 whole entry, looked up): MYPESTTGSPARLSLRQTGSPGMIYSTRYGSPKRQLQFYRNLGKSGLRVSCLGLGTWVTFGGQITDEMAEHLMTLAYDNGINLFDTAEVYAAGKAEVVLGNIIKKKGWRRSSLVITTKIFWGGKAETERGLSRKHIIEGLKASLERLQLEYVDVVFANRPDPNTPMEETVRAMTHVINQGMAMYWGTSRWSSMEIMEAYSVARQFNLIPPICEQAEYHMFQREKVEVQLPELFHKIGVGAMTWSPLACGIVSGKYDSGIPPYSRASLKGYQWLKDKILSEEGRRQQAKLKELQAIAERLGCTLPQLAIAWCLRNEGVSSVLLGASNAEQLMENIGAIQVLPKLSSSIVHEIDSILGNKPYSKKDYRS

As for `CC(C)C(C(=O)Nc1ccc2c(c1)OCO2)N1C(=O)c2ccccc2C1=O` (centres undefined), the cell count in test [1] stood at 696. Moreover, the inhibition in test [1] is -1% (inactive); in test [3], 77.1% (active); in test [7], 14.6% (inactive); in test [8] it was 25.5% (inactive). Moreover, in test [2], the inhibition of aggregation is 10.6% (inactive). The nuclei count in test [2] is 109%; in test [3] it was 85%. In test [4], the fluorescence slope was -0.411 (inactive). Moreover, the NADPH fluorescence slope in test [5] was -8.9e-05 (inactive). The slope in test [6] is 0.00641 (inactive).
Consider `COCCNC(=O)C(C)N(c1ccc(Oc2ccccc2)cc1)S(C)(=O)=O` (centres undefined), for which the cell count in test [1] came out at 333. The inhibition in test [1] was 2.5% (inactive); in test [3], -21.7% (inactive); in test [7], 14.7% (inactive); in test [8] it was 23.7% (inactive). Further, in test [2], the inhibition of aggregation is -15.1% (inactive). Also, the nuclei count in test [2] amounted to 98.6%; in test [3] it was 111%. Besides, in test [4], the fluorescence slope is -0.445 (inactive). For the same compound, the NADPH fluorescence slope in test [5] is -6.4e-05 (inactive). In addition, the slope in test [6] is 0.00568 (inactive).
On to `CC(=O)Nc1ccc(S(=O)(=O)N2CCN(C(=O)CCC3CCCC3)CC2)cc1`, for which the cell count in test [1] amounted to 312. Moreover, the inhibition in test [1] was -0.8% (inactive); in test [3] it was -42.2% (inactive); in test [7] it was 24.2% (inactive); in test [8] it was 10.7% (inactive). Moreover, the inhibition of aggregation in test [2] is -12.8% (inactive). In addition, the nuclei count in test [2] stood at 96.2%; in test [3] it was 129%. In test [4], the fluorescence slope was -0.581 (inactive). For the same compound, the NADPH fluorescence slope in test [5] was 5.8e-05 (inactive). In test [6], the slope is 0.00522 (inactive).
With `CC1=C(C(=O)N2CCOCC2)C(c2ccsc2)C2=C(CCCC2=O)N1` (centres undefined), the cell count in test [1] was 326. Besides, the inhibition in test [1] is -25.2% (inactive); in test [3], -11.7% (inactive); in test [7], 19.4% (inactive); in test [8], 20.8% (inactive). Further, the inhibition of aggregation in test [2] was 2.7% (inactive). Also, the results for the nuclei count in test [2] and in test [3] were 99.6% and 110%, respectively. For the same compound, the fluorescence slope in test [4] is -0.408 (inactive). The NADPH fluorescence slope in test [5] is -4.5e-05 (inactive). In test [6], the slope is 0.00554 (inactive).
Consider `COc1ccc(-c2noc(-c3ccccc3C(=O)Nc3cccnc3)n2)cc1`, for which, in test [1], the cell count worked out at 218. The inhibition was 6.7% (inactive) in test [1], -54.7% (inactive) in test [3], 12.1% (inactive) in test [7] and 12.9% (inactive) in test [8]. For the same compound, the inhibition of aggregation in test [2] was 0.1% (inactive). Also, the nuclei count in test [2] stood at 87.6%; in test [3] it was 95.3%. Moreover, the fluorescence slope in test [4] is -0.601 (inactive). Also, the NADPH fluorescence slope in test [5] was 1.8e-05 (inactive). Further, the slope in test [6] was 0.00583 (inactive).
For the compound `CCOC(=O)c1cccc(NC(=O)CSc2nc3cccnc3n2C)c1`, the cell count in test [1] was determined as 782. Besides, the inhibition in test [1] is -8.4% (inactive); in test [3], -14.2% (inactive); in test [7], -4.22% (inactive); in test [8], -23.7% (inactive). Moreover, the inhibition of aggregation in test [2] was 0.7% (inactive). Also, the nuclei count in test [2] was 111%; in test [3], 105%. Moreover, the fluorescence slope in test [4] was -0.526 (inactive). Moreover, the NADPH fluorescence slope in test [5] is 4.1e-06 (inactive). Besides, in test [6], the slope was 0.00563 (inactive).
`CN1CCN(c2nc3c(c(=O)[nH]c(=O)n3C)n2CCSc2nc3ccccc3s2)CC1`: the cell count in test [1] was found to be 503. In addition, the inhibition in test [1] was -0.3% (inactive); in test [3] it was 30.5% (inactive); in test [7], 12.4% (inactive); in test [8], 33.3% (inactive). Besides, the inhibition of aggregation in test [2] was 25.5% (inactive). The nuclei count in test [2] stood at 106%; in test [3], 100%. In addition, the fluorescence slope in test [4] was -0.578 (inactive). The NADPH fluorescence slope in test [5] was -3e-05 (inactive). For the same compound, the slope in test [6] is 0.00601 (inactive).
On to `O=C(Nc1ccccc1)c1cccc(N2CCCC2=O)c1`, for which the cell count in test [1] was determined as 363. Moreover, the inhibition in test [1] was -6.9% (inactive); in test [3], -74.1% (inactive); in test [7] it was -43.5% (inactive); in test [8] it was -128% (inactive). The inhibition of aggregation in test [2] is -3.4% (inactive). In addition, the nuclei count in test [2] came to 101%; in test [3] it was 88%. Further, the fluorescence slope in test [4] was -0.457 (inactive). Also, the NADPH fluorescence slope in test [5] is 3.8e-05 (inactive). The slope in test [6] is 0.00552 (inactive).
With `O=C(NC1CCCCC1)N(Cc1ccc(F)cc1)Cc1nc2ccccc2c(=O)[nH]1`, in test [1], the cell count is 348. The inhibition in test [1] was 1.1% (inactive); in test [3], -71.7% (inactive); in test [7] it was 21% (inactive); in test [8] it was 29% (inactive). Also, the inhibition of aggregation in test [2] is -22.3% (inactive). Moreover, the nuclei count came out at 96.5% in test [2] and 99% in test [3]. Also, in test [4], the fluorescence slope was -0.333 (inactive). Also, the NADPH fluorescence slope in test [5] is 3.6e-06 (inactive). The slope in test [6] was 0.0032 (inactive).
Take `CCOCCCNC(=O)C(c1ccccc1)N(Cc1ccc2c(c1)OCO2)C(=O)CNC(C)=O` (centres undefined): the cell count in test [1] turned out to be 220. For the same compound, the inhibition in test [1] was 10.9% (inactive); in test [3] it was -63.6% (inactive); in test [7], 10.2% (inactive); in test [8], 16.2% (inactive). Moreover, the inhibition of aggregation in test [2] is 0.6% (inactive). Also, the nuclei count in test [2] stood at 94.8%; in test [3], 95.1%. Moreover, the fluorescence slope in test [4] was -0.562 (inactive). The NADPH fluorescence slope in test [5] is -2.1e-05 (inactive). Besides, in test [6], the slope was 0.00624 (inactive).
Consider `CC(C)N(Cc1nc(-c2ccccc2)no1)C(=O)CCCN1C(=O)c2ccccc2C1=O`, for which the cell count in test [1] is 475. Further, the inhibition in test [1] is -9.3% (inactive); in test [3], -78.3% (inactive); in test [7], 4.76% (inactive); in test [8], 3.27% (inactive). Further, in test [2], the inhibition of aggregation was -7.3% (inactive). The values for the nuclei count in test [2] and in test [3] were 112% and 158%, respectively. Besides, the fluorescence slope in test [4] is -0.53 (inactive). Also, the NADPH fluorescence slope in test [5] was -8.9e-06 (inactive). Moreover, the slope in test [6] was 0.00616 (inactive).
Regarding `O=C(CN1C(=O)c2ccccc2S1(=O)=O)Nc1ccc(S(=O)(=O)N2CCCCCC2)cc1`, the cell count in test [1] amounted to 727. Besides, the inhibition in test [1] is -2.6% (inactive); in test [3], -91.2% (inactive); in test [7], 4.06% (inactive); in test [8], 19.5% (inactive). Also, in test [2], the inhibition of aggregation is -11.1% (inactive). For the same compound, the values for the nuclei count in test [2] and in test [3] were 99.9% and 107%, respectively. Further, the fluorescence slope in test [4] is -0.489 (inactive). The NADPH fluorescence slope in test [5] is -5.4e-05 (inactive). Moreover, in test [6], the slope is 0.00568 (inactive).
In the case of `CCOC(=O)c1sc2nc(NC(=O)COc3ccccc3)sc2c1C`, the cell count in test [1] is 715. Moreover, the inhibition is -6.9% (inactive) in test [1], -12.6% (inactive) in test [3], -24% (inactive) in test [7] and -40.4% (inactive) in test [8]. Further, the inhibition of aggregation in test [2] was 9.3% (inactive). Also, the nuclei count in test [2] was found to be 106%; in test [3], 105%. For the same compound, the fluorescence slope in test [4] is -0.591 (inactive). The NADPH fluorescence slope in test [5] was -1.3e-05 (inactive). Besides, in test [6], the slope was 0.00688 (inactive).
Consider `COc1ccc(-c2nnc3sc(C(C)N4C(=O)c5ccccc5C4=O)nn23)cc1` (centres undefined), for which the cell count in test [1] came out at 528. Besides, the inhibition was -3.3% (inactive) in test [1], -8.9% (inactive) in test [3], -9.81% (inactive) in test [7] and -4.7% (inactive) in test [8]. The inhibition of aggregation in test [2] was 2.3% (inactive). The nuclei count in test [2] came out at 91.9%; in test [3] it was 105%. Besides, the fluorescence slope in test [4] is -0.45 (inactive). In addition, the NADPH fluorescence slope in test [5] is 4.5e-05 (inactive). The slope in test [6] is 0.00329 (inactive).

By inhibition is commonly meant the relative decrease from the control value, in per cent.
